Three compounds from PubChem BioAssay (EPA / NIEHS) can be followed below.

The nature of assay [1]: CEETOX_H295R_DOC: CeeTox H295R High-throughput Steroidogenesis Assay for DOC (AID 2283439). The conditions noted are these: actives raise or lower the signal. Summed up:
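H295R, fsk 10 uM ×48 h pre, cmpd ×48 h (0.1% DMSO). Media → MTBE extr. → LC-MS/MS, DOC. Bidirectional fit vs DMSO; MTT viability same wells, re-test diluted if <70%.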

A short description of assay [2]: CEETOX_H295R_ESTRADIOL: CeeTox H295R High-throughput Steroidogenesis Assay for Estradiol (AID 2283440).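 Also: estradiol secreted into medium quantified by LC-MS/MS after dansyl derivatisation.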 The conditions noted are these: actives raise or lower the signal. In outline:
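Following OECD 456 with minor changes, H295R cells received 10 uM forskolin for 48 h and then test chemical for 48 h. Hormone output was read by HPLC-MS/MS, with cytotoxic concentrations diluted until MTT viability reached ≥70%.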

Assay [3] in a line: CEETOX_H295R_ESTRONE: CeeTox H295R High-throughput Steroidogenesis Assay for Estrone (AID 2283441).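 Also: estrone secreted into medium measured by LC-MS/MS after dansyl derivatization.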 The settings on record: actives raise or lower the signal. In outline: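 Forskolin-stimulated H295R cells are treated 48 h with chemical, and estrone in the medium is measured by LC-MS/MS. Activity is fitted in both directions relative to DMSO controls, with chemicals diluted until MTT viability reaches at least 70%.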

Assay [4] can be described thus: CEETOX_H295R_PROG: CeeTox H295R High-throughput Steroidogenesis Assay for Progesterone (PROG) (AID 2283442).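 As to AC50: human H295R adrenal cells primed with 10 µM forskolin before dosing; progesterone secreted into medium by H295R cells measured by HPLC-MS/MS.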 The settings on record: actives raise or lower the signal. Summed up:
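Adrenal H295R line, forskolin-stimulated (10 uM, 48 h) before dosing. 48 h exposure, 0.1% DMSO vehicle. Secreted progesterone by reverse-phase HPLC with ESI+ MS/MS quantification; DMSO-normalised bidirectional curve fit.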

Read-out in assay [5]: Tumor necrosis factor receptor superfamily member 6 (Homo sapiens) (UniProt P25445)
The assay is described as follows: LTEA_HepaRG_FAS: Life Technologies and Expression Analysis (LTEA) Assay for Fas cell surface death receptor (FAS) using HepaRG (AID 2283447). The conditions noted are these: mRNA level, 48 h; actives raise or lower the signal. In outline: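 Differentiated HepaRG cells in serum-free induction medium were exposed 48 h to 8 half-log concentrations up to 100 uM in 0.5% DMSO, in duplicate. FAS mRNA was measured by qRT-PCR normalised to ACTB, GAPDH and POLR2A; bidirectional fit versus DMSO.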

Read-out in assay [6]: Fatty acid synthase (Homo sapiens) (UniProt P49327)
The experiment in a line: LTEA_HepaRG_FASN: Life Technologies and Expression Analysis (LTEA) Assay for Fatty Acid Synthase (FASN) using HepaRG (AID 2283448). The settings on record: mRNA level, 48 h; actives raise or lower the signal. Summed up:
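In human HepaRG cultures, 48 h chemical exposure (up to 100 uM, 0.5% DMSO) preceded TaqMan qRT-PCR of FASN.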

Read-out in assay [7]: Cyclin D2 (CCND2), CCND2 (gene 894)
The assay is described as follows: LTEA_HepaRG_CCND2: Life Technologies and Expression Analysis (LTEA) Assay for Cyclin D2 (CCND2) using HepaRG (AID 2283449).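 Also: CCND2 transcript measured by TaqMan qRT-PCR and normalised to three housekeeping genes.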 The settings on record: mRNA level, 48 h; actives raise or lower the signal. In outline: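 HepaRG, 48 h dosing, 8-pt half-log curve from 100 uM, 0.5% DMSO; duplicate wells. Readout: CCND2 transcript by microfluidic qRT-PCR, housekeeping-normalised; bidirectional fit vs DMSO baseline.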

Read-out in assay [8]: Cyclin Dependent Kinase Inhibitor 1A (CDKN1A), CDKN1A (gene 1026)
The assay is described as follows: LTEA_HepaRG_CDKN1A: Life Technologies and Expression Analysis (LTEA) Assay for Cyclin Dependent Kinase Inhibitor 1A (CDKN1A) using HepaRG (AID 2283450). The conditions noted are these: mRNA level, 48 h; actives raise or lower the signal. In outline: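 Cryopreserved HepaRG cells were plated and cultured 48 h, then switched to serum-free induction medium. Chemicals (eight half-log concentrations, top 100 uM, 0.5% DMSO) were applied for 48 h. Lysates underwent qRT-PCR for CDKN1A with housekeeping normalization.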

Read-out in assay [9]: Cyclin D1 (CCND1), CCND1 (gene 595)
The experiment in a line: LTEA_HepaRG_CCND1: Life Technologies and Expression Analysis (LTEA) Assay for Cyclin D1 (CCND1) using HepaRG (AID 2283451).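 As to AC50: TaqMan qRT-PCR transcript level normalised to ACTB GAPDH and POLR2A housekeeping genes.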 The settings on record: mRNA level, 48 h; actives raise or lower the signal. Summed up:
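Human liver HepaRG line; 48 h dosing, 8 conc. ≤100 uM, 0.5% DMSO; TaqMan qRT-PCR mRNA, 3 housekeeping genes; bidirectional curve fit vs DMSO.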

Read-out in assay [10]: catalase (CAT), CAT (gene 847)
The assay is described as follows: LTEA_HepaRG_CAT: Life Technologies and Expression Analysis (LTEA) Assay for catalase (CAT) using HepaRG (AID 2283452). The conditions noted are these: mRNA level, 48 h; actives raise or lower the signal. In outline:
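HepaRG cells in serum-free induction medium, 0.5% DMSO vehicle, exposed 48 h in duplicate over 8 half-log concentrations from 100 uM. CAT mRNA measured by qRT-PCR, normalized to ACTB, GAPDH, POLR2A; bidirectional fit versus DMSO.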

Read-out in assay [11]: flavin-containing dimethylaniline monooxygenases 3 (FMO3), FMO3 (gene 2328)
The assay is described as follows: LTEA_HepaRG_FMO3: Life Technologies and Expression Analysis (LTEA) Assay for flavin-containing dimethylaniline monooxygenases 3 (FMO3) using HepaRG (AID 2283453). The conditions noted are these: mRNA level, 48 h; actives raise or lower the signal. In outline:
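Eight-point concentration-response in serum-free HepaRG cultures (top 100 uM, 0.5% DMSO, 48 h). Read-out: FMO3 mRNA level normalized to three endogenous control genes, fitted bidirectionally versus vehicle.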

Read-out in assay [12]: Cytochrome P450 (CYP1A1), CYP1A1 (gene 1543)
The experiment in a line: LTEA_HepaRG_CYP1A1: Life Technologies and Expression Analysis (LTEA) Assay for Cytochrome P450 (CYP1A1) using HepaRG (AID 2283454). The settings on record: mRNA level, 48 h; actives raise or lower the signal. In outline: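 Induction of CYP1A1 mRNA in a human hepatic cell line was measured 48 h after dosing, with 1 mM phenobarbital as induction positive control and 0.5% DMSO vehicle as baseline for bidirectional curve fitting.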

Read-out in assay [13]: CFLAR gene, CFLAR (gene 8837)
The experiment in a line: LTEA_HepaRG_CFLAR: Life Technologies and Expression Analysis (LTEA) Assay for CFLAR gene using HepaRG (AID 2283455). The conditions noted are these: mRNA level, 48 h; actives raise or lower the signal. Summed up:
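qRT-PCR read-out (Fluidigm/TaqMan) of CFLAR mRNA, normalized to three housekeeping genes, in differentiated human HepaRG cells after 48 h chemical exposure; 8-point half-log series from 100 uM in 0.5% DMSO; bidirectional curve fitting versus DMSO.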

Read-out in assay [14]: Forkhead box O1 (FOXO1), FOXO1 (gene 2308)
The assay is described as follows: LTEA_HepaRG_FOXO1: Life Technologies and Expression Analysis (LTEA) Assay for Forkhead box O1 (FOXO1) using HepaRG (AID 2283456). The settings on record: mRNA level, 48 h; actives raise or lower the signal. Summed up: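 HepaRG, 48 h exposure, 8-pt half-log series from 100 uM in 0.5% DMSO, duplicates; Fluidigm qRT-PCR mRNA, housekeeping-normalised; bidirectional fit vs DMSO baseline.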

Read-out in assay [15]: growth arrest and DNA damage 45 (GADD45A), GADD45A (gene 1647)
The experiment in a line: LTEA_HepaRG_GADD45A: Life Technologies and Expression Analysis (LTEA) Assay for growth arrest and DNA damage 45 (GADD45A) using HepaRG (AID 2283458). The settings on record: mRNA level, 48 h; actives raise or lower the signal. Summed up:
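Eight-point concentration-response in HepaRG cells: 48 h chemical exposure, 0.5% DMSO vehicle, top dose 100 uM. Normalized qRT-PCR mRNA readout with bidirectional fitting relative to DMSO.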

Read-out in assay [16]: Forkhead box O3 (FOXO3), FOXO3 (gene 2309)
The experiment in a line: LTEA_HepaRG_FOXO3: Life Technologies and Expression Analysis (LTEA) Assay for Forkhead box O3 (FOXO3) using HepaRG (AID 2283459). The settings on record: mRNA level, 48 h; actives raise or lower the signal. Summed up:
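qRT-PCR readout of FOXO3 transcript, normalized to three housekeeping genes (ACTB, GAPDH, POLR2A); gain or loss fitted against 0.5% DMSO vehicle. HepaRG cells, 48 h chemical exposure, 8-point half-log series, top 100 uM.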

Read-out in assay [17]: ABC Transporter (ABCB1), ABCB1 (gene 5243)
The experiment in a line: LTEA_HepaRG_ABCB1: Life Technologies and Expression Analysis (LTEA) Assay for ABC Transporter (ABCB1) using HepaRG (AID 2283460). The conditions noted are these: mRNA level, 48 h; actives raise or lower the signal. In outline: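 HepaRG, 48 h exposure, 8-pt half-log series from 100 uM, 0.5% DMSO vehicle, duplicates. Readout: ABCB1 transcript by Fluidigm TaqMan qRT-PCR, housekeeping-normalized; bidirectional curve fit vs DMSO baseline.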

Read-out in assay [18]: growth arrest and DNA damage 45 (GADD45B), GADD45B (gene 4616)
The assay is described as follows: LTEA_HepaRG_GADD45B: Life Technologies and Expression Analysis (LTEA) Assay for growth arrest and DNA damage 45 (GADD45B) using HepaRG (AID 2283461). The settings on record: mRNA level, 48 h; actives raise or lower the signal. In outline:
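Values are bidirectional concentration-response fits against 0.5% DMSO controls. Underlying data: qRT-PCR mRNA levels in human HepaRG liver cells treated 48 h in serum-free induction medium, eight concentrations topping at 100 uM.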

Read-out in assay [19]: ABC Transporter (ABCC3), ABCC3 (gene 8714)
The experiment in a line: LTEA_HepaRG_ABCC3: Life Technologies and Expression Analysis (LTEA) Assay for ABC Transporter (ABCC3) using HepaRG (AID 2283462). The settings on record: mRNA level, 48 h; actives raise or lower the signal. Summed up:
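Differentiated HepaRG liver cells receive test chemicals at eight concentrations (max 100 uM) for 48 h. Expression of ABCC3 is quantified by qRT-PCR against ACTB, GAPDH and POLR2A, and activity is fitted in both directions against the DMSO control.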

Assay [20] in a line: CEETOX_H295R_TESTO: CeeTox H295R High-throughput Steroidogenesis Assay for Testosterone (TESTO) (AID 2283457).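 Also: cells exposed to chemicals for 48 h before medium collection.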 The conditions noted are these: actives raise or lower the signal. In outline: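 Testosterone synthesis is assessed in human adrenocortical H295R cells after 48 h of chemical exposure, using HPLC-MS/MS of extracted medium. Activity is fitted in both directions against DMSO control.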

Calls of active or inactive are those of the source. The calls were made as follows: active = hit-call score of the fitted dose curve at least 0.9, where 1 is the maximum; inactive = score below 0.9.

Chain of Fatty acid synthase (Homo sapiens) (P49327 whole entry, looked up): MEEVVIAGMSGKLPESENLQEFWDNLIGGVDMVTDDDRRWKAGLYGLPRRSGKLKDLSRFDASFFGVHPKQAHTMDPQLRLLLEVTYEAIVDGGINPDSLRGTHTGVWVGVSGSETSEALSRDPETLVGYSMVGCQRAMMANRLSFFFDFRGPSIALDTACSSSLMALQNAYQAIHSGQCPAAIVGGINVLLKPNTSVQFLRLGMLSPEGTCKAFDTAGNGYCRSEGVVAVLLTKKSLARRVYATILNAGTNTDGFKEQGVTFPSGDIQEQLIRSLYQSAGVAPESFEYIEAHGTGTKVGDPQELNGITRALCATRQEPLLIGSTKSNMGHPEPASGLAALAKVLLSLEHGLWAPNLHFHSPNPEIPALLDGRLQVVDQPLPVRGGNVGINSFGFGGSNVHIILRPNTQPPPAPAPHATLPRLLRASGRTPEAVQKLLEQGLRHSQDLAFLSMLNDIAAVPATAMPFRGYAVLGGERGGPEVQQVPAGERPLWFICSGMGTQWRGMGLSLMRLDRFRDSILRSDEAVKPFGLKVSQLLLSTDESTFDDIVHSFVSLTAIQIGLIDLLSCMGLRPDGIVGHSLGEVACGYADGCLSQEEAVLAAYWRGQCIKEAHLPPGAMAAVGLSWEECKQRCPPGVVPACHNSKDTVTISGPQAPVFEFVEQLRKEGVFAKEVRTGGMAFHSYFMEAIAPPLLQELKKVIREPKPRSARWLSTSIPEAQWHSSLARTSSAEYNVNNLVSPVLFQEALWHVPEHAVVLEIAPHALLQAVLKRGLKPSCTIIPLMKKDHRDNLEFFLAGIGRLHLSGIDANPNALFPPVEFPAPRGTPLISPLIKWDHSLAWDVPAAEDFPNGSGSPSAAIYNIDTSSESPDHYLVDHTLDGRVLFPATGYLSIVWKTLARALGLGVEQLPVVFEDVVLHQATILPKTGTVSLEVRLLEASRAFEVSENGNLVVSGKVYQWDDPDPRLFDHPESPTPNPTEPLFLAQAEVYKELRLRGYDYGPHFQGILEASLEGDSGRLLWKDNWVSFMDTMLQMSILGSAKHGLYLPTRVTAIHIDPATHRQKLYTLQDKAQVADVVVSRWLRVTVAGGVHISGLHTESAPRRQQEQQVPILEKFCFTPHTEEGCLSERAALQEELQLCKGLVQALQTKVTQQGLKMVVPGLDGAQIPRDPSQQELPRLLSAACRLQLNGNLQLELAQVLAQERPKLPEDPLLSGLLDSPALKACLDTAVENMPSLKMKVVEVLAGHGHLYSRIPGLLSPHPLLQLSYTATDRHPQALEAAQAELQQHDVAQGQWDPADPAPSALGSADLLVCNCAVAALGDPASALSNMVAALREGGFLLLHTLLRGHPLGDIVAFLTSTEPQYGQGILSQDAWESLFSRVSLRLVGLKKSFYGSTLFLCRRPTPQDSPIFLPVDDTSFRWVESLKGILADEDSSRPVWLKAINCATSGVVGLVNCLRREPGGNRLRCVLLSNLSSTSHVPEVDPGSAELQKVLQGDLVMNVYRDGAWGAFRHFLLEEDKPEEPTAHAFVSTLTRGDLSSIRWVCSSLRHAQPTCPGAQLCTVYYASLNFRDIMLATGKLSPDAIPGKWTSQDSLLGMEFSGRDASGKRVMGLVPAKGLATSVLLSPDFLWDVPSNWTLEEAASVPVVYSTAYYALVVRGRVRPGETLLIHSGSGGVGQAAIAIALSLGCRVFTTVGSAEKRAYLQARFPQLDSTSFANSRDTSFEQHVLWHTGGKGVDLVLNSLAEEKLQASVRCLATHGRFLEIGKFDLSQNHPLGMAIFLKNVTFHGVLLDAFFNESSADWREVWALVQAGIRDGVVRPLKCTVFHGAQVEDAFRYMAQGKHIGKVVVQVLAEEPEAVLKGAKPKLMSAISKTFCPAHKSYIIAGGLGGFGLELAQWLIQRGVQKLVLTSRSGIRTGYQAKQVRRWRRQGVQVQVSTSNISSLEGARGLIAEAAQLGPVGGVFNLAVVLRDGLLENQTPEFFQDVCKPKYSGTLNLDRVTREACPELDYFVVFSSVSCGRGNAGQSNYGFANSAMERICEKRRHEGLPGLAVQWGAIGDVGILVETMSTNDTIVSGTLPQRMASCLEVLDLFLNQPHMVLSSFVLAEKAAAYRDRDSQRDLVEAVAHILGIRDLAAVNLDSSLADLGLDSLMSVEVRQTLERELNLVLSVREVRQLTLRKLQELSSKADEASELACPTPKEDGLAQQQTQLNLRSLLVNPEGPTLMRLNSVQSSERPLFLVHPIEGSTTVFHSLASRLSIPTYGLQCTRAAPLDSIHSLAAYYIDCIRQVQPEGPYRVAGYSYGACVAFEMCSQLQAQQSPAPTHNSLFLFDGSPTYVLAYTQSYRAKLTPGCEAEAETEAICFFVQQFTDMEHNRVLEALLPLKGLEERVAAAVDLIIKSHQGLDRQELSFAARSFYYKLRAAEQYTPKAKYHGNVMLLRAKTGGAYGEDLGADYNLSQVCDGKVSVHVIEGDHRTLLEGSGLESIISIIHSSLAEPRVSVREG

With `Cn1c(=O)cc(Oc2ccc(F)cc2F)c2cnc(NCC(C)(C)O)nc21`, the result in [1], in assay [2], in assay [3], in assay [4], in assay [5] and in [6] was inactive. Also, the call in assay [7], in assay [8], in assay [10], in assay [11], in [13] and in assay [14] was inactive. Also, the compound was classed as inactive in assay [15], in assay [16], in assay [17], in assay [18] and in [19]. Besides, the AC50 in assay [9] is 17 µM (active); in [12] it was 11.9 µM (active).
On to `Oc1ccc2c(c1)-c1ccccc1C2`, for which the AC50 was 30.3 µM (active) in [1], 30.8 µM (active) in [4], 10.5 µM (active) in assay [12] and 38.5 µM (active) in assay [20]. Besides, the call in [5], in assay [6], in assay [8], in assay [9], in assay [10] and in assay [11] was inactive. Also, the call in [13], in assay [14], in assay [15], in assay [16], in assay [18] and in assay [19] was inactive.
Regarding `CC[C@H](C)C(=O)O[C@H]1C[C@@H](C)C=C2C=C[C@H](C)[C@H](CC[C@@H]3C[C@@H](O)CC(=O)O3)[C@H]21`, the AC50 is 0.641 µM (active) in assay [1], 12.1 µM (active) in assay [6] and 12.7 µM (active) in [17]. Moreover, the compound was classed as inactive in assay [2], in assay [3], in assay [4], in [5], in assay [7] and in [8]. Further, the result in assay [9], in assay [10], in assay [11], in assay [13], in [14] and in assay [15] was inactive. The compound was classed as inactive in assay [16], in assay [18] and in assay [19].

In general, AC50 refers to the concentration giving half of the maximal activity seen.
